# Screening results (PubChem BioAssay)
# A selection: hits, their analogues and other compounds. The true share with any hit is near 3.5%.
# mHTT-CaM PPI inh = mutant huntingtin-calmodulin interaction inhibitors – biochemical, AlphaScreen, primary screen; inhibition, % at 15 µM; actives 3.6% (n = 190,000); AlphaScreen His-mHTT/GST-CaM binding, luminescence;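 further: 0% = both proteins with DMSO and 100% = one protein alone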
# Pf apPOL inh = Pf-apPOL inhibitors, biochemical, fluorescence | Recombinant Pf-apPOL, molecular beacon fluorescence, 1.5 h | Plasmodium falciparum apicoplast DNA polymerase (apPOL) | actives 0.25% (n = 210,000) | inhibition, % at 10 µM
# * = called active by the depositor; i = inactive; . = no result shown; ! = not active in a repeat. No stated cut-off is given here; in the data, active means inhibition above about 50%; inactive means the rest.
SMILES,mHTT-CaM PPI inh,Pf apPOL inh
Cn1ccc2c(-c3ccc(F)cc3F)cc3c(c21)C1CCC3O1 (configuration not stated),12,12
CC1=NN(c2ccccc2)C(=O)/C1=C/c1cccnc1,4,-3
CCCc1ccc(S(=O)(=O)N2CC=C(c3cn(CC)c4ncccc34)CC2)cc1,22,-4
Cc1cccc(NC(=O)N2CCC(N3CCN(Cc4ccccc4)C3=O)CC2)c1C,100*,-4
COc1cc(C=C2SC(=S)N(c3ccc(O)c(C(=O)O)c3)C2=O)ccc1O,54*,6
O=C(NCCOc1ccccc1)c1sc2cc(F)ccc2c1Cl,-2,-1
Cc1ccc(C2=NN3C(C2)c2ccccc2OC3c2ccccc2)o1 (configuration not stated),30,-8
O=C(C(c1ccccc1)c1ccccc1)N1CCN(c2ccc(F)cc2)CC1,64*,0
Cc1ccc(C2=NC(=O)/C(=C\c3cc(O)c(O)c(Br)c3)S2)cc1,95*,10
O=[N+]([O-])c1cc(Br)c(O)c(C=Nc2ccc(-c3nc4ncccc4o3)cc2)c1,1,-3
Cc1nc2c(C(=O)NCc3ccc(F)cc3)cnn2c(C)c1Cc1ccccc1,19,-7
COc1cccc(-n2c(N3CCC(C(=O)NC4CC4)CC3)nc3ccsc3c2=O)c1,1,-3
O=[N+]([O-])c1cccc(N2COc3ccc(Cl)cc3C2)c1,54*,1
Cc1cccc(NS(=O)(=O)c2cn(C)c3ncccc23)c1,59*,88*
CC(=O)C=Cc1ccccc1O,-2,1
CC(C)Oc1ccc(C(=O)Nc2c3c(nn2C(C)(C)C)CS(=O)C3)cc1 (configuration not stated),2,-40
Cc1cc(Br)ccc1NS(=O)(=O)c1ccc2nc(-c3ccccc3)[nH]c2c1,-2,-9
O=C(CCCn1cccc1)Nc1ccc2c(c1)OCCO2,7,78*
O=C(c1cc2cn(C3CC3)cc2s1)N1CCOCC1,5,-5
N#CC(C#N)=C(SCc1c(F)cccc1Cl)SCc1c(F)cccc1Cl,.,72*!
CS(=O)(=O)N(Cc1ccccc1Cl)c1ccc(C(N)=O)cc1,-5,-4
COc1ccc(CNS(=O)(=O)c2ccc3[nH]c4c(c3c2)CCCCC4)cc1,97*,-5
COc1cccc(NC(=O)N2CCCN(c3ncccc3-c3nc(C(C)C)no3)CC2)c1,-6,-8
Cc1ccc(NC(=O)N2CC3CCCN3c3ccccc32)cc1C (configuration not stated),84*,3
O=C(CCn1nc(C(F)(F)F)c(Cl)c1C1CC1)Nc1nccs1,-5,.
SMILES,mHTT-CaM PPI inh,Pf apPOL inh
O=C(CSc1nccn1-c1cccc(Cl)c1)Nc1cc(C(F)(F)F)ccc1Cl,13,-5
CCCC(=O)N1CCc2c(c(COCc3ccc(C)cc3)nn2C)C1,3,-6
COc1cc([N+](=O)[O-])cc2sc(NC(=O)CCS(=O)(=O)c3ccc(C)cc3)nc12,-2,5
COCOCCn1cc(CN2CCS(=O)(=O)N(Cc3ccc(-c4ccc(Cl)nc4)cc3)C(CC(C)C)C2=O)nn1 (configuration not stated),26,-27
COc1ccc(C2Nc3c(OC)cccc3C3C=CCC32)cc1[N+](=O)[O-] (configuration not stated),66*,-5
COc1ccc(/C=C2/SC(=Nc3ccc(O)cc3)NC2=O)cc1OC,7,3
CCCNC(=O)C1CN(C(=O)c2ccc(C)cc2)CC1c1ccccc1 (configuration not stated),0,0
O=C1NC(=O)c2cc(-c3ccccc3)ccc21,-8,2
Cc1nc2ccccc2n1CC(O)COc1ccc(C(=O)c2ccccc2)cc1 (configuration not stated),8,-14
COc1ccc(-c2c3c(=O)n(C)c(=O)n(C)c3cn2-c2ccccc2)cc1,5,43
O=C(c1cc2nc(-c3ccccc3)cc(C(F)(F)F)n2n1)N1CCCCC1,-5,0
COc1cc(Cl)ccc1C(=O)N1CCC(COc2ccc(C(=O)NC(C)C)cc2)CC1,17,-3
O=c1oc2cc3occ(-c4ccc(F)cc4)c3cc2c2c1CCCC2,-3,3
COc1ccc(Oc2nc3c(c(=O)n(Cc4ccccc4)c(=O)n3C)n2C)cc1,18,65*
OCCNc1nc(NN2CCOCC2)nc2c1cnn2-c1ccc(Cl)cc1,5,0
Cc1cc2c(N3CCCC(C(=O)NCCN4CCCCCC4)C3)nccc2s1 (configuration not stated),100*,-5
COc1ccc(NC(=O)c2cc(C(C)C)n3nccc3n2)c(C)c1,-4,1
CNC(=O)C1CCCN(c2nc3ncn(CC(=O)Nc4ccccc4F)c(=O)c3s2)C1 (configuration not stated),-3,-6
CC1=Nc2ccccc2NC(=O)C1Cc1ccccc1 (configuration not stated),91*,-9
CCC(=O)NC(c1ccc(OC)cc1)c1ccc2cccnc2c1O (configuration not stated),100*,4
O=C(Nc1ccccc1C(=O)Nc1cccnc1)c1ccccc1,-3,51*!
CCCC1CCC2(CCCN2CCOC(=S)Nc2ccccc2)CC1 (configuration not stated),61*,-7
O=C(CSc1ccc(-c2ccc3c(c2)OCO3)nn1)c1cccc([N+](=O)[O-])c1,1,2
CCc1ccc(CNC(=O)C2CCN(c3cncnc3N3CCN(C)CC3)CC2)cc1,21,-1
Cc1ccsc1CN1CCCC1c1c(C)noc1C (configuration not stated),-1,-9
SMILES,mHTT-CaM PPI inh,Pf apPOL inh
Cc1ccc(O)c(NC(=O)c2nn3c(c2Cl)NC(c2ccccc2)CC3C(F)(F)F)c1 (configuration not stated),54*,-2
COc1ccc(C)cc1NC(=O)CN1CCc2ccccc2C1C(=O)N1CCC(C)CC1 (configuration not stated),61*,-5
CC(C)C(=O)N1CCc2c(c(C(=O)NCc3ccccc3)nn2C)C1,0,-6
C/C(=C1/C(=O)N(c2ccc([N+](=O)[O-])cc2)N=C1c1ccccc1)N(C)C,53*,0
COc1ccc(O)c(C2Oc3ccccc3C3CC(c4cccs4)=NN32)c1 (configuration not stated),49,3
COc1ccc(CC(=O)Nc2c3c(nn2-c2ccc(OC)cc2)CSC3)cc1,31,-1
COc1cccc(CN2CCc3c(cc(C(=O)Nc4cc(OC)cc(OC)c4)n3C)C2)c1,62*,-2
CC[C@@H]1CC=C[C@H]2[C@H]1C(=O)N(Cc1ccccc1)[C@H]2c1ccoc1,85*,-1
CCCn1c(C(=O)N(C)Cc2ccccc2)cc2sc(Br)cc21,14,-4
O=C1NC(=O)c2cc(N3Cc4ccccc4C3)ccc21,79*,-2
CC(C)NC(=O)C1CC(=O)N(c2ccc3c(c2)CCN3C(=O)C2CC2)C1 (configuration not stated),-3,-6
Cn1c(N2CCC(C(=O)NCc3ccccc3)CC2)cc(=O)n(C)c1=O,27,2
COc1ccc(NC(C)=O)cc1NS(=O)(=O)c1cn(C)nc1C,-5,0
COc1ccccc1NC(=O)c1c(NCc2cccnc2)sc2c1CCCC2,71*,-22
CCCCOc1cccc(NC(=O)CSc2cccc3cccnc23)c1,0,0
C#Cc1cccc(NS(=O)(=O)c2ccc(Cl)c(Cl)c2)c1,.,-8
O=C1NC2(CCN(Cc3ccc(Cl)cc3)CC2)N=C1c1cccc(F)c1,9,4
